SMILES strings stand for the structures.

This passage reports Inhibition results from ChEMBL document CHEMBL1157539, “Thousands of chemical starting points for antimalarial lead identification” (Nature, 2010).

Holding throughout (format): functional
Assay [1] deals with Plasmodium falciparum. Put plainly: GSK_TCMDC: Inhibition of Plasmodium falciparum 3D7 in whole red blood cells, using parasite LDH activity as an index of growth. Test compounds present at 2uM.
The test system of assay [2] is Plasmodium falciparum. The experiment in a line: GSK_TCMDC: Inhibition of Plasmodium falciparum Dd2 in whole red blood cells, using parasite LDH activity as an index of growth. Test compounds present at 2uM.
In assay [3] the test system is HepG2. Put plainly: GSK_TCMDC: Percent inhibition of human HepG2 cell line. Test compounds present at 10uM.

For orientation: Inhibition means the share of the control response that was lost under treatment. Take `Cl.O=C(O)CNCC(O)c1ccccc1` (stereo not drawn): the Inhibition amounted to 96% in assay [1], 0% in assay [2] and 7% in assay [3].
For `COc1cc2nc(Nc3ccc(N4CCOCC4)cc3)nc(N)c2cc1OC.Cl`, the Inhibition was 95% in assay [1], 10% in assay [2] and 8% in assay [3].
Consider `Cc1c(-c2ccc3c(c2)C(NCCCN2CCCCC2)CC3)cnc(N)c1C.Cl` (stereo not drawn), for which the Inhibition in assay [1] is reported as 97%; in assay [2] it was 3%; in assay [3], 4%.
Turning to `COc1ccc2nccc([C@@H](O)CN3CCC(NCc4cn5cc(F)ccc5n4)CC3)c2c1.O=C(O)C(=O)O`, the Inhibition came to 96% in assay [1], 5% in assay [2] and 19% in assay [3].
The corresponding values for `CCOc1ccc(-c2nonc2NC(=O)c2ccccc2Cl)cc1OCC` are 100%, 100% and 3%.
For `N#Cc1ccc(NC(=O)N2CCCN(CCCCCNC(=O)/C=C/c3ccc(Cl)c(Cl)c3)CC2)cc1`, the Inhibition in assay [1] is 100%; in assay [2] it was 4%; in assay [3], 32%.
For `COc1cc2nc(NCC3CCN(c4nc(N)c5cc(OC)c(OC)cc5n4)CC3)nc(N)c2cc1OC`, in that order: 92%, 73% and 12%.
Turning to `CC(C)C[C@H](NC(=O)c1ccc(OCCN2CCOCC2)cc1)C(=O)N[C@H](/C=N/NC(=O)c1ccccc1)CCc1ccccc1`, the results for the Inhibition in assay [1], in assay [2] and in assay [3] were 98%, 90% and 17%, respectively.
The corresponding values for `COc1ccc(C=NN=c2cc(C)[nH]c3ccccc23)c(OC)c1` are 100%, 94% and 24%.
Regarding `COc1ccccc1CCNc1nc(C)cc(NCCC(=O)Nc2ccccc2)n1.O=C(O)C(F)(F)F`, the Inhibition in assay [1] is on record as 100%; in assay [2] it was 24%; in assay [3], 7%.
The corresponding values for `COc1ccc(OCCON)cc1.Cl` are 98%, 0% and 0%.
For `Cc1cc(CNCCCCCCNCc2cccc([N+](=O)[O-])c2)ccc1O`, in that order: 90%, 0% and 13%.
The corresponding values for `CC(C)CN1CCN(c2nc(C#N)c3c(c2C(=S)NC2CCCCC2)CC(C)(C)OC3)CC1` are 100%, 99% and 0%.
For the compound `COc1ccc(CN2CCCN(Cc3cccc(NC(=O)c4cc5ccccc5s4)c3)CC2)cc1.O=C(O)C(F)(F)F`, the values for the Inhibition in assay [1], in assay [2] and in assay [3] were 94%, 32% and 32%, respectively.
Regarding `Cc1ccccc1C1CCN(C2CCC(NC(=O)/C=C/c3ccc(Cl)cc3)CC2)CC1` (stereo not drawn), the Inhibition in assay [1] turned out to be 99%; in assay [2] it was 25%; in assay [3] it was 78%.
The corresponding values for `Cl.Fc1cc(Cl)ccc1Nc1ccnc2cc(-c3ccc(CN4CCNCC4)o3)ccc12` are 100%, 99% and 16%.
For `CC(=O)N(Cc1nc(-c2cc(C(F)(F)F)cc(C(F)(F)F)c2)cs1)c1c(C)cccc1C`, in that order: 100%, 99% and 0%.
For `CCCCc1ccc2ncc(C(=O)OCC)c(O)c2c1`, in that order: 95%, 96% and 3%.
In the case of `CCOC(=O)C(C(C)=O)C(c1ccccc1)C(C(C)=O)C(=O)OCC` (stereo not drawn), the Inhibition turned out to be 95% in assay [1], 14% in assay [2] and 6% in assay [3].
For `COc1ccc2nccc(N3CCN(CCNCc4ccc5c(n4)NC(=O)CO5)CC3)c2n1.Cl`, in that order: 98%, 12% and 10%.
For `Cl.Oc1ccccc1CNCC12CC3CC(CC(C3)C1)C2`, in that order: 98%, 99% and 0%.
For the compound `COc1ccc2c(=NN=Cc3cccc(F)c3)cc(C)[nH]c2c1`, the results for the Inhibition in assay [1], in assay [2] and in assay [3] were 100%, 100% and 17%, respectively.
With `COc1ccc2ncc(Cl)c(CCN3C[C@H](CNCc4ccc5c(n4)NC(=O)CS5)[C@H](O)C3)c2n1.Cl`, the Inhibition in assay [1] stood at 94%; in assay [2] it was 16%; in assay [3], 2%.
Turning to `O=C(/C=C/c1c(Cl)cccc1Cl)NC1CCC(CN2CCC(Cc3cc4ccccc4[nH]3)CC2)CC1` (stereo not drawn), the results for the Inhibition in assay [1], in assay [2] and in assay [3] were 91%, 17% and 97%, respectively.
On to `CCOC(=O)CNCC(=O)c1ccc(OCc2ccccc2)cc1.Cl`, for which the Inhibition in assay [1] was found to be 95%; in assay [2], 43%; in assay [3], 4%.
For `CC(C)C[C@@H](CNC[C@H](CC(C)C)NC(=O)OC(C)(C)C)NC(=O)OC(C)(C)C`, in that order: 88%, 58% and 4%.
Take `COc1ccc2nccc([C@@H](O)CN3CCC(NC(=O)c4ccc5nc(-n6cccc6)sc5c4)CC3)c2c1`: the Inhibition in assay [1] is 90%; in assay [2] it was 40%; in assay [3], 26%.
The corresponding values for `CCN(CC)CCN(Cc1ccc(-c2ccc(C(F)(F)F)cc2)cc1)C(=O)Cn1nc(-c2ccc(C(F)(F)F)cc2)ccc1=O` are 100%, 83% and 44%.
On to `CCN(CCS(C)(=O)=O)Cc1ccc(-c2ccc3ncnc(Nc4ccc(OCc5cccc(F)c5)c(Cl)c4)c3c2)o1.Cc1ccc(S(=O)(=O)O)cc1`, for which the Inhibition is given as 100% in assay [1], 63% in assay [2] and 5% in assay [3].
`Cc1cc(Nc2cccc(C(F)(F)F)c2)nc(NCc2ccccc2)n1`: the results for the Inhibition in assay [1], in assay [2] and in assay [3] were 100%, 95% and 17%, respectively.
For `COc1ccc2nccc([C@@H](O)CN3CCC(NC(=O)c4ccc(Cl)c(OC)c4)CC3)c2c1`, in that order: 87%, 28% and 26%.
On to `COCCN1CCC(N(Cc2ccc(-c3ccc(OC(F)(F)F)cc3)cc2)C(=O)Cn2c(CCc3cccc(F)c3F)cc(=O)c3ccccc32)CC1.O=C(O)C(O)C(O)C(=O)O`, for which the Inhibition in assay [1] is on record as 96%; in assay [2], 92%; in assay [3], 100%.
Turning to `O=C(NCc1cccc2ccccc12)c1ccc(CNC2CCN(Cc3ccccc3)CC2)cc1.O=C(O)C(F)(F)F`, the Inhibition in assay [1] came out at 100%; in assay [2], 88%; in assay [3] it was 15%.
Regarding `O=C(O)C(F)(F)F.O=c1[nH]ccc2nc(N[C@@H]3CCCNC3)nc(Nc3ccc(S(=O)(=O)N4CCOCC4)cc3)c12`, the Inhibition was determined as 96% in assay [1], 99% in assay [2] and 13% in assay [3].
The corresponding values for `CCNCc1ccc(-c2cccc(-c3nc4ccccc4[nH]3)c2)cc1.O=C(O)C(F)(F)F` are 100%, 18% and 26%.
The corresponding values for `Nc1cc(-c2ccc3ccccc3c2)nc2ccccc12` are 99%, 52% and 19%.
For `Cc1ccc2nc(C)n(C3CCN(C(=O)C4(c5ccccc5)CC4)CC3)c2c1`, in that order: 100%, 83% and 8%.
Consider `Cc1c(CNCCCNc2cc(=O)c3ccccc3[nH]2)sc(C(F)F)c1Br.Cl`, for which the values for the Inhibition in assay [1], in assay [2] and in assay [3] were 98%, 29% and 0%, respectively.
For `CC(C)C[C@H](NC(=O)[C@H](Cc1ccccc1)N(C[C@H](Cc1ccccc1)NC(=O)OC(C)(C)C)C(=O)C(F)(F)F)C(=O)NC1CCN(Cc2ccccc2)CC1`, the Inhibition in assay [1] turned out to be 92%; in assay [2], 82%; in assay [3] it was 13%.
For the compound `O=C(/C=C/c1ccc(CNCCN2CCOCC2)cc1)NCCc1ccccc1`, the Inhibition in assay [1] was found to be 94%; in assay [2] it was 3%; in assay [3] it was 9%.
Consider `O=C(O)C(F)(F)F.Oc1ccc(CCCNc2nc(NCc3cccc4ccccc34)nc(N3CCNCC3)n2)cc1`, for which the Inhibition is reported as 100% in assay [1], 4% in assay [2] and 9% in assay [3].
For `CN1CCN(Cc2ccc(-c3cc4c(Nc5ccc(OCc6cccc(F)c6)c(Cl)c5)ncnc4s3)[nH]2)CC1`, in that order: 100%, 99% and 23%.
For `O=C(Nc1ccc(Cl)cc1)Nc1ccc(-c2csc(-c3nc4ccccc4[nH]3)c2)cc1`, in that order: 90%, 40% and 59%.
On to `CC(C)C[C@H](NC(=O)c1ccc(OCCN2CCOCC2)cc1)C(=O)N[C@H](/C=N/N1CC(=O)NC1=O)CCc1ccccc1`, for which the Inhibition in assay [1] worked out at 88%; in assay [2], 67%; in assay [3] it was 10%.
In the case of `Cc1nc(-c2cccc(Nc3nccc(NCC(O)c4ccccc4C)n3)c2)cs1` (stereo not drawn), the Inhibition in assay [1] turned out to be 92%; in assay [2] it was 14%; in assay [3] it was 38%.
The corresponding values for `CN(C)CC1CCCN1Cc1ccccc1-c1cnn(C)c(=O)c1Oc1ccc(F)cc1.O=C(O)C(F)(F)F` (stereo not drawn) are 91%, 19% and 29%.
For `O=C(O)C(F)(F)F.Oc1ccc(CCNc2nc(NCc3ccccc3-c3ccc(C(F)(F)F)cc3)nc(NC3CCNCC3)n2)cc1`, in that order: 97%, 2% and 12%.
With `Cc1ccccc1C1CCN(c2ncc(C(=O)Nc3ccccc3)cc2Cl)CC1.O=C(O)C(F)(F)F`, the Inhibition in assay [1] is listed as 83%; in assay [2], 83%; in assay [3], 29%.
Consider `Cc1ccc(C2(CN3CCC(NC(=O)c4cc[nH]n4)CC3)CCCCC2)cc1`, for which the figures for the Inhibition in assay [1], in assay [2] and in assay [3] were 97%, 96% and 0%, respectively.
The corresponding values for `CC(C)(c1ccccc1)c1ccc(O)c(CN2CCOCC2)c1` are 99%, 88% and 0%.
As to `O=C(Nc1ccc2c(c1)CCNCC2)Nc1ccc2ccccc2c1.O=C(O)C(F)(F)F`, the Inhibition in assay [1] came to 84%; in assay [2], 23%; in assay [3], 0%.
For `Cc1cccc2nc(C(=O)Nc3nc(CN4CCC(C)CC4)cs3)cn12`, in that order: 94%, 80% and 0%.
Regarding `O=[N+]([O-])c1ccc(Nc2nc(N/N=C/c3cc(Cl)cc(Cl)c3O)nc(Nc3ccccc3)n2)cc1`, the results for the Inhibition in assay [1], in assay [2] and in assay [3] were 100%, 72% and 29%, respectively.
For `Cc1cc(N[C@@H](Cc2ccccc2)C(=O)Nc2ccccc2)nc(NCCc2ccccn2)n1.O=C(O)C(F)(F)F`, in that order: 97%, 50% and 0%.
The corresponding values for `CCc1cn2c3c(cc(C(=O)N[C@@H](Cc4ccccc4)[C@H](O)CNCCOC)cc13)N(C)S(=O)(=O)CC2.O=CO` are 98%, 56% and 7%.
For `CCOC(=O)c1ccc(N2CCN(CCCNC(=O)/C(=C/C=C/c3cc4cc(Cl)c(Cl)cc4[nH]3)OC)CC2)cc1`, in that order: 93%, 72% and 39%.
With `COc1ccc2[nH]ccc(=NN=Cc3cccnc3)c2c1`, the Inhibition in assay [1] came out at 100%; in assay [2], 84%; in assay [3], 0%.
For `CC(CN1CCN(C)CC1)C(=O)Nc1ccc(-c2csc(-c3nc4ccccc4[nH]3)c2)cc1` (stereo not drawn), in that order: 93%, 26% and 15%.
The corresponding values for `O=C(Cc1ccccc1)NC(Nc1ccc([N+](=O)[O-])cc1)C(Cl)(Cl)Cl` (stereo not drawn) are 99%, 100% and 21%.
For `CNc1c2c(nc3ccc(NC(=O)CCCCCCc4ccccc4)cc13)CCCC2.Cl`, in that order: 100%, 82% and 0%.
`N#Cc1cncc(-c2nc3c(N4CCN(c5cnccn5)CC4)cccc3n2CCNCc2ccccc2)c1.O=C(O)C(F)(F)F`: the Inhibition in assay [1] is given as 99%; in assay [2], 31%; in assay [3], 0%.
